Compound activity deposited in PubChem BioAssay by National Center for Advancing Translational Sciences (NCATS).
HCMV inh: blocks human cytomegalovirus replication; 410,000 tested, 4.5% active; HFF cells, HCMV-luciferase reporter, 72 h; hits give low values; activity change, negative = inhibition, % at 57.5 µM; in the data active = activity change below about -60%; inconclusive = no clear call, values can overlap the other calls; inactive = above about -39%
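Human foreskin fibroblasts infected with luciferase-reporter HCMV at MOI 1 PFU/cell, compounds at two doses. Luciferase measured 72 h post infection; normalized to buffer-only basal and Salinomycin (10uM) controls.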
LASV entry inh: inhibitors of Lassa virus binding or cell entry | Lassa virus pseudotype entry inhibition, cell reporter | Potency, µM (highest dose often 37.9 µM), usual class: inhibitors | 300,000 tested, 1.2% active; calls by dose curve; tested in HEK293 cells; note: nearly all actives have a fitted effect of over 50% in size
FMDV inh: antivirals against foot and mouth disease virus; FMDV antiviral cell-based qHTS; Potency, µM (titrated, usually from 57.9 µM), most hits filed as inhibitors; 410,000 tested, 1.2% active; AID 1159524; calls by dose curve; tested in HEK293T cells; note: read-out not given here; nearly all actives have a fitted effect of over 45% in size
Marburg entry inh: Marburg virus entry inhibition | Potency, µM (series often up to 37.8 µM), actives largely listed as inhibitors | AID 540276 | 300,000 tested, 1.8% active | Marburg virus pseudotyped entry inhibition, cell reporter; calls by dose curve; tested in HEK293 cells
HCV inh: blocks hepatitis C virus | Huh7.5.1 HCVcc-Cre infection, luciferase reporter, 44 h | Potency, µM (doses to about 41.8 µM), hits mostly inhibitors | 340,000 tested, 3.4% active | AID 651820; active = well fitted inhibition curve with a large enough effect; inconclusive = small, poorly fitted or top-dose-only effect, or another doubt; inactive = no such curve, though single readings can be large or run the other way
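Compounds are dispensed onto cells plated 4 h earlier at 1,000 per well, with HCVcc-Cre virus (about 0.5 moi) added next. Following 44 h of culture, luminescent signal is measured for 15 sec after 15 min with substrate at room temperature.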
Numbers stand for hits; . = inactive; ? = inconclusive; / = no result shown; ! = a repeat was not active. Compounds with a hit are over-represented: about 7.9% of the library has one in this group of screens.

SMILES	HCMV inh	LASV entry inh	FMDV inh	Marburg entry inh	HCV inh
CCc1ccccc1Nc1nc(N)nc(COC(=O)c2cccn2C)n1	-64.7	?	.	8.2µM	?
Cc1cc2n(n1)C(c1ccc3c(c1)OCO3)Nc1ccccc1-2 (stereo not drawn)	.	.	.	.	?
O=C(NN=Cc1ccc(N(CCCl)CCCl)cc1Cl)c1cccnc1	.	?	.	1.58µM	?
Cc1cccc(NC(=S)/N=C(\N)Nc2nc(C)c3cc(C)ccc3n2)c1	.	.	.	?	?
Cc1ccc2c(c1)-c1cc(C)nn1C(c1sccc1C)N2 (stereo not drawn)	?	.	.	.	3.98µM
COC(=O)C(Cc1ccc(N(CCCl)CCCl)cc1)N=Cc1ccccc1O (stereo not drawn)	-103.5	?	?	?	?
COc1ccc2ccccc2c1/C=N/NC(=O)c1cccc(C)c1	.	/	.	/	11.2µM
CCN(CC)CCCn1c(C)cc2c(c1=O)C(c1cccc(Cl)c1)C(C#N)=C(N)O2 (stereo not drawn)	.	?	.	11.2µM	.
CCCN(CCC)CCNC(=O)c1cc(-c2ccc(Br)s2)nc2ccccc12	?	?	.	?	/
O=C(CCCOc1ccc(Cl)cc1Cl)N/N=C/c1ccccc1	.	?	.	?	.
OC(c1cccnc1)c1ccc2c(c1)CN(Cc1ccc(-c3ccccc3Cl)o1)CCO2 (stereo not drawn)	/	/	.	/	/
O=C1c2cccc3cccc(c23)C(=O)N1CC1CCN(CC(O)COCc2ccc3c(c2)OCO3)CC1 (stereo not drawn)	.	?	.	?	10µM
Cc1nc(C(=O)NNC(=O)c2ccc(Cl)cc2)cs1	-100.9	.	.	?	?
Cc1ccc(NC(=O)CSc2nc3ccccc3c3nc(CCc4c(C)n[nH]c4C)nn23)c(C)c1	.	.	.	/	/
CCN(C(=O)c1cnc(N2CCOCC2)c2ccccc12)c1cc(C)ccc1C	.	5.01µM	.	/	/
CC[C@H](CO)NC(=O)[C@H]1C=C2c3cccc4[nH]cc(c34)C[C@H]2N(C)C1	/	/	/	.	/
COc1cc(-c2noc(-c3cc(C)[nH]n3)n2)cc(OC)c1OC	.	.	.	/	/
CN1C2CCC1/C(=C\c1ccc(F)cc1)C(=O)/C2=C/c1ccc(F)cc1	-103.4	.	.	?	?
O=C(O)c1ccccc1C(=O)Nc1nc(-c2ccc3ccccc3c2)cs1	.	/	.	/	?
O=C(O)Cc1sc(Nc2ccccc2Cl)nc1-c1ccccc1	-61.0	?	.	.	/
CCC(NC(=O)c1[nH]c(C)c(C(C)=O)c1C)c1ccc(Br)cc1 (stereo not drawn)	.	?	.	8.91µM	?
CC(C)CSc1oc(-c2ccco2)nc1S(=O)(=O)c1ccc(Br)cc1	.	.	.	?	/
CCCCNc1ncnc2c1cnn2-c1ccc(Cl)cc1	.	/	.	/	10µM
COC(=O)C(C)Oc1cc(C)cc2oc(=O)c3c(c12)CCCC3 (stereo not drawn)	.	.	.	.	?
COc1ccc(Cl)cc1NC(=O)N1CCC(CN2CCCCCC2)CC1	.	.	.	/	/
SMILES	HCMV inh	LASV entry inh	FMDV inh	Marburg entry inh	HCV inh
O=C(O)c1ccc(N/N=C/c2cccc(F)c2)cc1	.	?	.	10.3µM	.
Cn1c(SCC2CCCO2)nnc1C1CCN(Cc2ccco2)CC1 (stereo not drawn)	/	/	.	/	/
CCOC(=O)C1CCN(C(=O)c2ccc(OCC(=O)Nc3cccc(C(F)(F)F)c3)c(OC)c2)CC1	-70.5	?	?	?	2.82µM
Cc1ccc(NC(=S)/N=C(\N)Nc2nc(C)c3ccccc3n2)cc1C	.	.	.	?	11µM
CC(C)[C@H](NC(=O)c1ccccc1)C(=O)OCC(=O)c1ccc2c(c1)NC(=O)CO2	.	?	.	.	.
CCN(Cc1ccccc1)C(=O)COC(=O)c1c(C)nsc1NC	-66.4	/	?	/	11.2µM
Cc1cc(C)cc(NC(=O)Cn2nnc(C(=O)NCc3ccccc3Cl)c2N)c1	-78.6!	?	.	.	.
O=C1C(c2ccc(C(F)(F)F)cc2)=C(Nc2ccc(Cl)cc2)c2ccccc21	.	.	.	.	/
COc1ccc([C@H]2CC(=O)C=C(c3cc(C)ccc3OC)C2)cc1	.	/	.	/	7.94µM
COC(=O)c1c(N)n(-c2ccc(OC)c(OC)c2)c2nc3ccccc3nc12	.	.	.	.	/
N#Cc1c(NC(=O)CSc2nc(N)cc(=O)[nH]2)sc2c1CCCCCC2	?	.	/	?	?
CCN(CC)CCNC(=O)c1cc(-c2ccc(Br)s2)nc2ccccc12	-93.6!	?	.	?	12.6µM
CCCN1C(=O)COCc2cc(-c3ccc(N(C)C)cc3)ccc21	.	/	/	/	/
Cn1cccc1/C=N\NC(=O)Cc1ccc(Br)c2ccccc12	-79.9	/	?	/	10µM
CCN1C(=NCC(C)C)NC(c2cccc(F)c2)C(C(=O)OC)=C1C (stereo not drawn)	/	/	/	.	/
CCOC(=O)CNC(=O)CSc1ccc(-c2nc3ccccc3[nH]2)cn1	.	.	.	.	.
COc1cccc(C(=O)Nc2nc3nc(C)c(Cc4ccccc4)c(=O)n3[nH]2)c1	.	.	.	.	/
Cc1cccc(CN2CCN(CC(=O)NCCc3ccc(Cl)cc3)C2=O)c1	.	?	.	.	/
COCCNC(=O)C1CCN(Cc2cc3ccccc3n2Cc2ccc(C)cc2)CC1	.	.	.	/	/
COc1ccc(CN2CCCC(n3cc(C(=O)NC4CCCC4)nn3)C2)c2ccccc12 (stereo not drawn)	/	/	.	/	/
O=C(COc1cc2oc(=O)c3c(c2cc1Cl)CCCC3)NCc1cccnc1	?	.	.	?	?
CCC1C=CC=CC[C@H](C)[C@@H](O)[C@](C)(O)C(=O)[C@@H](C)[C@H](O)[C@@H](C)C(=O)[C@H](C)[C@@H](O)[C@H](C)C=CC(=O)OC2[C@@H](C)C(CC1)OC1(CC[C@@H](C)C(C[C@H](C)O)O1)[C@@H]2C (stereo partly drawn)	/	/	/	/	0.891µM
COCC(C)NC(=O)c1cc2c(=O)n3cccc(C)c3nc2s1 (stereo not drawn)	.	.	.	.	/
CCC1CCCCN1Cc1cn2c(-c3ccc(Br)cc3)nnc2s1 (stereo not drawn)	.	.	.	/	/
N#Cc1c(NC(=O)c2cccc3ccccc23)sc2c1CCCC2	/	0.199µM	/	/	/
SMILES	HCMV inh	LASV entry inh	FMDV inh	Marburg entry inh	HCV inh
O=C(CSc1nnc(-c2ccc(Cl)cc2)o1)N1CCc2ccccc21	.	.	.	.	/
CCCCOc1c(Cl)cc(C(=O)N2CCN(CC(=O)N3CCCC3)CC2)cc1OCC	.	.	.	.	10µM
COc1ccc(-n2nc3c(c2NC(=O)C(C)Cl)CSC3)cc1 (stereo not drawn)	.	/	.	/	.
CCn1ncc(Br)c1C(=O)Nc1ccc(Cl)cn1	-64.7	.	.	.	.
CC(=O)CSc1ccc(-c2nc3cc(C)c(C)cc3[nH]2)cn1	-99.6	?	8.91µM	?	?
Cc1cc(C)cc(-c2cc3c(c(-c4c(O)c(-c5cc(C)cc(C)c5)cc5c4CCCC5)c2O)CCCC3)c1	/	/	/	.	/
O=C(CCCOc1ccc(Cl)cc1Cl)N/N=C/c1ccccc1O	-103.7	?	.	?	?
Cn1c(=O)n(Cc2ccccc2Cl)c(=O)c2c1nc1n2CCN1c1ccccc1	.	.	.	/	/
COc1ccccc1C(=O)Nc1c(C(=O)Nc2cc(Cl)ccc2C)sc2nc(C)cc(C)c12	-101.9	.	.	?	/
Cc1cc(NC(=O)c2ccc3[nH]c(C)c(C)c3c2)ccn1	.	.	.	.	2.51µM
N/C(=N\NC(=O)c1sccc1OCc1ccc(Cl)cc1Cl)c1ccccn1	?	?	.	8.91µM	?
CCc1c(C#N)sc(C(N)=O)c1CC	-74	.	.	.	.
O=C(NCCc1ccccc1)C(c1cccs1)N(C(=O)c1csnn1)C1CC1 (stereo not drawn)	.	.	.	.	.
CCOc1ccc(NC(=O)c2cnc3sc(N4CCOCC4)nn3c2=O)cc1	.	.	.	/	/
